Holding throughout (test): DAPPL (digital affinity profiling via proximity ligation, sequencing); 10 mM Tris-HCl pH 7.5, 50 mM NaCl, 1 mM DTT, 4% glycerol, room temperature, 30 min; GST-TFs on glutathione beads, 16-mer random dsDNA library, 0.1% formaldehyde crosslink after washing; high values mean tight binding
What all share (settings): protein: recombinant; tags: N-terminal GST; dsDNA, one strand shown

The target of assay [1] is T1, ERF (Homo sapiens, UniProt P50548 1-548).
T1 sequence: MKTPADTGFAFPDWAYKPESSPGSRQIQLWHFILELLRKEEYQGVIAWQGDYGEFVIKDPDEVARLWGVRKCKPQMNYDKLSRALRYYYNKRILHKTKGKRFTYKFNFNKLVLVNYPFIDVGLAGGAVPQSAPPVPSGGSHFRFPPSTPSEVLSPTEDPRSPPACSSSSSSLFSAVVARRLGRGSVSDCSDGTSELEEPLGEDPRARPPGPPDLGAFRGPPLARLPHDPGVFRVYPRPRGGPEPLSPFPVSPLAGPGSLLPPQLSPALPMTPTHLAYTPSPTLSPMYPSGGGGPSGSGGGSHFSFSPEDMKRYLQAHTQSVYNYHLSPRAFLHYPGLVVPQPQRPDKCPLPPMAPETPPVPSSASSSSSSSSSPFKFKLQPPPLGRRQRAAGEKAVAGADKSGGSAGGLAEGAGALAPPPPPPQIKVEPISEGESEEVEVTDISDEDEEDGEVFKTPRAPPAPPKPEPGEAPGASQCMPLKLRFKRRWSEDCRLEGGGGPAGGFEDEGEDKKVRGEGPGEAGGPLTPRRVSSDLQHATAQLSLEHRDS
In short, it runs like this: (§1)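 Beads coated with glutathione captured GST-fused human transcription factors that had been expressed in yeast, and the factors were then given DNA barcodes and pooled with a tag-only sample. The pools were incubated with 200 nmole of a random double-stranded 16-mer DNA library in Tris/NaCl/DTT/glycerol buffer for 30 min at room temperature, washed, crosslinked with 0.1% formaldehyde and proximity-ligated with BsaI/T4 ligase at 37 °C for 1 h. PCR amplification and Illumina NextSeq500 sequencing came last. Binding signal is each hexamer's read frequency for a factor divided by its frequency for the tag-only sample.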

Assay [2] concerns the target T2, ETV3L (Homo sapiens, UniProt Q6ZN32 1-361).
T2 sequence: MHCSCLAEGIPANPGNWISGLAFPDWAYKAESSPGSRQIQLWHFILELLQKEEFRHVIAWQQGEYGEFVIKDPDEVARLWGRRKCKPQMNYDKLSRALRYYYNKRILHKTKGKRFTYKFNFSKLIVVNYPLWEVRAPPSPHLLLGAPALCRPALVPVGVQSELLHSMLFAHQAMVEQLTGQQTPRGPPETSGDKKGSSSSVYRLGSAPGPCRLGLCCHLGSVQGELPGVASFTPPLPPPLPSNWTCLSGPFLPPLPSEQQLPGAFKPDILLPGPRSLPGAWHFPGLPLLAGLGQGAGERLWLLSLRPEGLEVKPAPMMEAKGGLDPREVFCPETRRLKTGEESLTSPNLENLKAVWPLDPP
In short, it runs like this: as §1

Assay [3] deals with T3, ETS2 (Homo sapiens, UniProt P15036 1-469).
T3 sequence: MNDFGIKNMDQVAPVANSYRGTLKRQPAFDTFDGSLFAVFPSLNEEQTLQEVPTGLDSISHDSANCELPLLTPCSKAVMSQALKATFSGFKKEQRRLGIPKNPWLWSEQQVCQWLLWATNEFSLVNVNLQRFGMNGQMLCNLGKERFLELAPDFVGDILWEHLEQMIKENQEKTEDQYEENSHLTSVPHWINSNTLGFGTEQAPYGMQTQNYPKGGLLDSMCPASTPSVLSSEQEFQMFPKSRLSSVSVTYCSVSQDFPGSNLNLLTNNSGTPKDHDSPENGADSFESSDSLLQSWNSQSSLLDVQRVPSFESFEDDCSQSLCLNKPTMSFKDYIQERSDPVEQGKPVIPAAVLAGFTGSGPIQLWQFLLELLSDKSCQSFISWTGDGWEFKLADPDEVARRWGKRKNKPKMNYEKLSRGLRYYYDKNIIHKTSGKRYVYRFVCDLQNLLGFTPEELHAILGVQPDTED
In short, it runs like this:
as §1

Assay [4] has as its target T4, SPDEF (Homo sapiens, UniProt O95238 1-335).
T4 sequence: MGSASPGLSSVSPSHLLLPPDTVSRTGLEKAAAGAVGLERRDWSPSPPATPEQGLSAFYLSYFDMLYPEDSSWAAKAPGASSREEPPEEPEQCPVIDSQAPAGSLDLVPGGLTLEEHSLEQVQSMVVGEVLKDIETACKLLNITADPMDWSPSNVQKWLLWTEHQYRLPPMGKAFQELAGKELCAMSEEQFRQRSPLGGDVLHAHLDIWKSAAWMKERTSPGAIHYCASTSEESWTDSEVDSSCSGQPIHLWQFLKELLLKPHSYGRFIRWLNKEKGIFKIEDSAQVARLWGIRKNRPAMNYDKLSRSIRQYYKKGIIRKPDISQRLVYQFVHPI
In short, it runs like this:
as §1

For assay [5], the target named is T5, ETV7 (Homo sapiens, UniProt Q9Y603 1-341).
T5 sequence: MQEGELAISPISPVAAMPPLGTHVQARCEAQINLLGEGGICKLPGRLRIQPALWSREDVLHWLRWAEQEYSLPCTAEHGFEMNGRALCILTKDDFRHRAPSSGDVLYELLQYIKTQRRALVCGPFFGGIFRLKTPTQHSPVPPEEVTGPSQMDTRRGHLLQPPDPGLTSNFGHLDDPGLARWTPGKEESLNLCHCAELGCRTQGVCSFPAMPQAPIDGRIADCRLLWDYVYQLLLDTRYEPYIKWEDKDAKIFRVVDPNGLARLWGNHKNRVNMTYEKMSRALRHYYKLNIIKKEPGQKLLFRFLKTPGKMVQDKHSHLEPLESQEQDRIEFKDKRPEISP
In short, it runs like this:
as §1

Assay [6] addresses T6, ELF5 (Homo sapiens, UniProt Q9UKW6-2 1-255).
T6 sequence: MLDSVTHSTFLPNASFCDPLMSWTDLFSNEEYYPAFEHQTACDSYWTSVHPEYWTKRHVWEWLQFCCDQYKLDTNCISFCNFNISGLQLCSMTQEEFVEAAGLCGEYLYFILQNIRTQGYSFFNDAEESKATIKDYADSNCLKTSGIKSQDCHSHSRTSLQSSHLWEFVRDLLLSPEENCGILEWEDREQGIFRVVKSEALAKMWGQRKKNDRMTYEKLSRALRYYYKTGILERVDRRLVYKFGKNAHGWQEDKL
In short, it runs like this:
as §1

The target in assay [7] is T7, ETV3 (Homo sapiens, UniProt P41162-2 1-143).
T7 sequence: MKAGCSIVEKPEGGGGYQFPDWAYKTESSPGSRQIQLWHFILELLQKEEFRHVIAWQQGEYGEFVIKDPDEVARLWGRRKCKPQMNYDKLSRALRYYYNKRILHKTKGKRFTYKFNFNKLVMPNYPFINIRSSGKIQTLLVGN
In short, it runs like this:
as §1

Assay [8] deals with ETV6 (Homo sapiens, UniProt P41212 1-452). In short, it runs like this: as §1
Chain of ETV6 (P41212 whole entry): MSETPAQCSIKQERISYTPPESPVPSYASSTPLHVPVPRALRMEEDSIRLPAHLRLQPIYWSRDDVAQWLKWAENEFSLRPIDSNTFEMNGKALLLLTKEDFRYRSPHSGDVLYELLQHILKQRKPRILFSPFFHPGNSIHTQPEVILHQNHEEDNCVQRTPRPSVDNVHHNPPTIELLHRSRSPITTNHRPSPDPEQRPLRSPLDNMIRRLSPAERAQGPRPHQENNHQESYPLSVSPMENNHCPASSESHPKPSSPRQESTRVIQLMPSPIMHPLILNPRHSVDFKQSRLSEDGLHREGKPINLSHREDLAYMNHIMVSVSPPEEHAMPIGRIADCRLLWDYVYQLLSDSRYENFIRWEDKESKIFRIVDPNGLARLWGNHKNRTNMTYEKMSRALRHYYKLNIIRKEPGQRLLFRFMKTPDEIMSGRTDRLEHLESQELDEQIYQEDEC

As to AACGGC, the binding signal was 1.2 fold enrichment (6-mer frequency, TF over GST control) in assay [1]; 1.23 fold enrichment (6-mer frequency, TF over GST control) in assay [2]; 1.22 fold enrichment (6-mer frequency, TF over GST control) in assay [3]; 1.16 fold enrichment (6-mer frequency, TF over GST control) in assay [4]; 1.11 fold enrichment (6-mer frequency, TF over GST control) in assay [5]; 1.16 fold enrichment (6-mer frequency, TF over GST control) in assay [6]. The binding signal in assay [7] was 1.29 fold enrichment (6-mer frequency, TF over GST control); in assay [8] it was 1.26 fold enrichment (6-mer frequency, TF over GST control).

For the sequence TTCCAG, the binding signal in assay [1] was 1.09 fold enrichment (6-mer frequency, TF over GST control); in assay [2], 1.09 fold enrichment (6-mer frequency, TF over GST control); in assay [3] it was 1.12 fold enrichment (6-mer frequency, TF over GST control); in assay [4], 1.04 fold enrichment (6-mer frequency, TF over GST control); in assay [5], 1.16 fold enrichment (6-mer frequency, TF over GST control); in assay [6], 1.18 fold enrichment (6-mer frequency, TF over GST control). Moreover, the binding signal in assay [7] was 1.06 fold enrichment (6-mer frequency, TF over GST control); in assay [8] it was 1.15 fold enrichment (6-mer frequency, TF over GST control).

With CCGACT, the binding signal in assay [1] was 1.5 fold enrichment (6-mer frequency, TF over GST control); in assay [2], 1.6 fold enrichment (6-mer frequency, TF over GST control); in assay [3], 1.54 fold enrichment (6-mer frequency, TF over GST control); in assay [4], 1.45 fold enrichment (6-mer frequency, TF over GST control); in assay [5], 1.32 fold enrichment (6-mer frequency, TF over GST control); in assay [6], 1.41 fold enrichment (6-mer frequency, TF over GST control). In addition, the binding signal is 1.34 fold enrichment (6-mer frequency, TF over GST control) in assay [7] and 1.51 fold enrichment (6-mer frequency, TF over GST control) in assay [8].

Regarding CATCGA, the binding signal in assay [1] is 1.16 fold enrichment (6-mer frequency, TF over GST control); in assay [2], 1.21 fold enrichment (6-mer frequency, TF over GST control); in assay [3], 1.15 fold enrichment (6-mer frequency, TF over GST control); in assay [4], 1.04 fold enrichment (6-mer frequency, TF over GST control); in assay [5] it was 1.13 fold enrichment (6-mer frequency, TF over GST control); in assay [6], 1.05 fold enrichment (6-mer frequency, TF over GST control). Moreover, the binding signal in assay [7] is 1.08 fold enrichment (6-mer frequency, TF over GST control); in assay [8], 1.01 fold enrichment (6-mer frequency, TF over GST control).

For GGTATA, the binding signal was 1.18 fold enrichment (6-mer frequency, TF over GST control) in assay [1]; 1.12 fold enrichment (6-mer frequency, TF over GST control) in assay [2]; 1.08 fold enrichment (6-mer frequency, TF over GST control) in assay [3]; 1.12 fold enrichment (6-mer frequency, TF over GST control) in assay [4]; 1.13 fold enrichment (6-mer frequency, TF over GST control) in assay [5]; 1.09 fold enrichment (6-mer frequency, TF over GST control) in assay [6]. The binding signal is 1.11 fold enrichment (6-mer frequency, TF over GST control) in assay [7] and 1.03 fold enrichment (6-mer frequency, TF over GST control) in assay [8].

For CTCATA, the binding signal in assay [1] was 1.35 fold enrichment (6-mer frequency, TF over GST control); in assay [2], 1.3 fold enrichment (6-mer frequency, TF over GST control); in assay [3], 1.35 fold enrichment (6-mer frequency, TF over GST control); in assay [4] it was 1.33 fold enrichment (6-mer frequency, TF over GST control); in assay [5], 1.32 fold enrichment (6-mer frequency, TF over GST control); in assay [6], 1.39 fold enrichment (6-mer frequency, TF over GST control). Also, the binding signal in assay [7] was 1.26 fold enrichment (6-mer frequency, TF over GST control); in assay [8] it was 1.27 fold enrichment (6-mer frequency, TF over GST control).

Consider TGGCAG, for which the binding signal in assay [1] was 1.11 fold enrichment (6-mer frequency, TF over GST control); in assay [2] it was 1.12 fold enrichment (6-mer frequency, TF over GST control); in assay [3], 1.05 fold enrichment (6-mer frequency, TF over GST control); in assay [4] it was 1.05 fold enrichment (6-mer frequency, TF over GST control); in assay [5] it was 1.04 fold enrichment (6-mer frequency, TF over GST control); in assay [6], 1.09 fold enrichment (6-mer frequency, TF over GST control). The binding signal is 1.16 fold enrichment (6-mer frequency, TF over GST control) in assay [7] and 1.09 fold enrichment (6-mer frequency, TF over GST control) in assay [8].

The values above are taken from paper PMC7862700, “An all-to-all approach to the identification of sequence-specific readers for epigenetic DNA modifications on cytosine”.
